# Assay results taken from PubChem BioAssay (EPA / NIEHS).
# Results filed as inconclusive are left out. Some structures have more than one record in an assay (separate samples or runs), and their calls can disagree. The source made the active and inactive calls. How the source made its calls: active means hit-call score of the fitted dose curve at least 0.9, where 1 is the maximum; inconclusive means response in the unintended direction; inactive means score below 0.9.
# Test system: zebrafish Estrogen Receptor (ER2a), gene 317734
# Assay: ATG_zfER2a_XSP2: Attagene TRANS-FACTORIAL Multi-Species (XSP2) HepG2 Assay for zebrafish Estrogen Receptor (ER2a) (AID 2283818);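 further: hits raise reporter mRNA so AC50 reflects activation of zebrafish ER2a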
# Procedure: ATG_XSP2_multi-species_TRANS is a cell-based, multiplexed assay created by modifying the existing Attagene TRANS-FACTORIAL system to include a panel of nuclear receptors from some or all the following species: human (Homo sapiens), mouse (Mus musculus), frog (Xenopus laevis), zebrafish (Danio rerio), chicken (Gallus gallus), and turtle (Chrysemys picta). The ECOTOX-FACTORIAL format uses HepG2, a human liver cell line, with measurements taken at 24 hours after chemical dosing in a 24-well plate. Xsp2 included 3 nM 6-alpha-fluorotestosterone and 1.5 nM norgestrel to stimulate the androgen receptor.ATG_zfER2a_XSP2 is one of 29 assay components measured or calculated from the ATG_XSP2_multi-species_TRANS assay. It is designed to make measurements of mRNA induction, a form of inducible reporter, as detected with fluorescence intensity signals by Reverse transcription polymerase chain reaction (RT-PCR) and Capillary electrophoresis technology.The assay endpoint ATG_zfER2a_XSP2 was analyzed in the positive analysis fitting direction relative to DMSO as the negative control and baseline of activity. Using a type of inducible reporter, measures of mRNA for gain-of-signal activity can be used to understand the reporter gene at the transcription factor-level as they relate to the gene ER. Furthermore, this assay endpoint can be referred to as a primary readout, because this assay has produced multiple assay endpoints where this one serves a reporter gene function. To generalize the intended target to other relatable targets, this assay endpoint is annotated to the nuclear receptor intended target family, where the subfamily is steroidal.
# Human liver HepG2 cells are transiently transfected with multiple reporter transcription units (MRTUs) in 6-well plates using FuGene 6 reagent (Roche; 3 ml FuGene/1 mg DNA). The MRTU constructs are regulated by a cis-regulating element (promoter). […] A major difference between the CIS and TRANS system is that in CIS activities of endogenous TFs are measured, whereas the TRANS assay evaluates changes in activities of exogenous, chimeric NR-Gal4 proteins. […] At the end of 24 hour incubation, total RNA was isolated using TriZol reagent (Invitrogen). The isolated RNA is then reverse-transcribed using oligo(dT) primer and Mo-MLV reverse transcriptase (Invitrogen) with DNAse I (Ambion) treatment for 30 min. The one-tenth of the produced cDNA was amplified by PCR using Taq DNA polymerase (Invitrogen) and two reporter sequence-specific primers. The PCR products were fluorescently labeled by primer extension with 6-arboxyfluorescein (6-FAM) 5'-labeled reporter sequence-specific primer (2 min at 95 C, 20 s at 68 C and 10 min at 72 C) and these products were digested with 5U of HpaI (New England Biolabs) for 2h at 37 C. The fragments were purified using Qiaquick PCR columns (Qiagen), analyzed on an ABI 3130xL genetic analyzer (Applied Biosystems) with peak positions identified by using a set of X-rhodamine (ROX)-labeled MapMarker1000 molecular weight standards (BioVentures). The raw capillary electrophoresis data was processed using Attagraph software (Attagene).
SMILES,outcome,AC50
CCC(CC)Nc1c([N+](=O)[O-])cc(C)c(C)c1[N+](=O)[O-],inactive,–
CCOP(=O)(NC(C)C)Oc1ccc(SC)c(C)c1 (stereo not given),inactive,100 µM (active)
COc1ccc(C(=CC(=O)N2CCOCC2)c2ccc(Cl)cc2)cc1OC,inactive,–
C#CCC1=C(C)C(OC(=O)C2C(C=C(C)C)C2(C)C)CC1=O (stereo not given),inactive,–
CCOP(=S)(OCC)Oc1ccc2c(C)c(Cl)c(=O)oc2c1,inactive,–
Nc1c(Cl)cc([N+](=O)[O-])cc1Cl,inactive,–
CCC(=O)Nc1ccc(Cl)c(Cl)c1,inactive,–
CCCOCC(=Nc1ccc(Cl)cc1C(F)(F)F)n1ccnc1,inactive,–
C#CC(C)(C)NC(=O)c1cc(Cl)cc(Cl)c1,inactive,–
